# Results published in article PMC5540273 (PLoS ONE, 2017).
# Where two headings read alike, the source gives them in different places.
# Experiments:
# [1] = system: CSNK1G1; conditions: concentration: 1 μM, replicates: in singlicate; n = 1
# [2] = system: CSNK1G2; conditions: concentration: 1 μM, replicates: in singlicate; n = 1
# [3] = system: CSNK1G3; conditions: concentration: 1 μM, replicates: in singlicate; n = 1
# [4] = system: CSNK2A1; conditions: concentration: 1 μM, replicates: in singlicate; n = 1
# [5] = system: CSNK2A2; conditions: concentration: 1 μM, replicates: in singlicate; n = 1
# [6] = system: T1, CTK; conditions: concentration: 1 μM, replicates: in singlicate; n = 1
# T1 construct: gene MATK
# [7] = system: DAPK1; conditions: concentration: 1 μM, replicates: in singlicate; n = 1
# [8] = system: DAPK2; conditions: concentration: 1 μM, replicates: in singlicate; n = 1
# [9] = system: DAPK3; conditions: concentration: 1 μM, replicates: in singlicate; n = 1
# [10] = system: T2, DCAMKL1; conditions: concentration: 1 μM, replicates: in singlicate; n = 1
# T2 construct: gene DCLK1
# [11] = system: T3, DCAMKL2; conditions: concentration: 1 μM, replicates: in singlicate; n = 1
# T3 construct: gene DCLK2
# [12] = system: T4, DCAMKL3; conditions: concentration: 1 μM, replicates: in singlicate; n = 1
# T4 construct: gene DCLK3
# [13] = system: DDR1; conditions: concentration: 1 μM, replicates: in singlicate; n = 1
# [14] = system: DDR2; conditions: concentration: 1 μM, replicates: in singlicate; n = 1
# [15] = system: T5, DLK; conditions: concentration: 1 μM, replicates: in singlicate; n = 1
# T5 construct: gene MAP3K12
# [16] = system: T6, DMPK2; conditions: n = 1
# T6 construct: gene CDC42BPG
# [17] = system: DMPK; conditions: concentration: 1 μM, replicates: in singlicate; n = 1
# [18] = system: T7, DRAK1; conditions: concentration: 1 μM, replicates: in singlicate; n = 1
# T7 construct: gene STK17A
# [19] = system: T8, DRAK2; conditions: concentration: 1 μM, replicates: in singlicate; n = 1
# T8 construct: gene STK17B
# [20] = system: DYRK1A; conditions: concentration: 1 μM, replicates: in singlicate; n = 1
# [21] = concentration: 1 μM, replicates: in singlicate
# 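Also: KINOMEscan kinase panel screen.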
smiles,measurement,setting,value
Cn1cc(-c2[nH]c3cc(NC(=O)[C@H](N)C4CCCCC4)cc4c3c2C=NNC4=O)cn1,%Inh,[1],0%
same,%Inh,[2],0%
same,%Inh,[3],2%
same,%Inh,[4],68%
same,%Inh,[5],77%
same,%Inh,[6],0%
same,%Inh,[7],99.8%
same,%Inh,[8],98.7%
same,%Inh,[9],99.7%
same,%Inh,[10],46%
same,%Inh,[11],24%
same,%Inh,[12],99.4%
same,%Inh,[13],0%
same,%Inh,[14],39%
same,%Inh,[15],94.8%
same,%Inh,[16]; [21],0%
same,%Inh,[17],82%
same,%Inh,[18],99.6%
same,%Inh,[19],99.9%
same,%Inh,[20],79%
CCn1c(-c2nonc2N)nc2c(C#CC(C)(C)O)ncc(OCCCCN)c21.O=C(O)C(F)(F)F.O=C(O)C(F)(F)F [GSK507274],%Inh,[1],40%
same,%Inh,[2],0%
same,%Inh,[3],15%
same,%Inh,[4],0%
same,%Inh,[5],0%
same,%Inh,[6],2%
same,%Inh,[7],28%
same,%Inh,[8],10%
same,%Inh,[9],82%
same,%Inh,[10],40%
same,%Inh,[11],34%
same,%Inh,[12],98.7%
same,%Inh,[13],0%
same,%Inh,[14],0%
same,%Inh,[15],1%
same,%Inh,[16]; 1 µM,0%
same,%Inh,[17],0%
same,%Inh,[18],0%
same,%Inh,[19],2%
same,%Inh,[20],25%
O=C(Nc1cccc(Oc2ccc3nc(NC(=O)C4CC4)cn3n2)c1)c1ccccc1C(F)(F)F,%Inh,[1],8%
same,%Inh,[2],0%
same,%Inh,[3],26%
same,%Inh,[4],0%
same,%Inh,[5],0%
same,%Inh,[6],0%
same,%Inh,[7],0%
same,%Inh,[8],5%
same,%Inh,[9],7%
same,%Inh,[10],39%
same,%Inh,[11],0%
same,%Inh,[12],0%
same,%Inh,[13],98.9%
same,%Inh,[14],88%
same,%Inh,[15],7%
same,%Inh,[16]; [21],17%
same,%Inh,[17],0%
same,%Inh,[18],0%
same,%Inh,[19],21%
same,%Inh,[20],12%
O=C(NC1CCN(c2ccnc(Nc3ccc(F)cc3)n2)C1)c1cc2ccccc2s1 (centres unmarked) [GSK1379716],%Inh,[1],20%
same,%Inh,[2],0%
same,%Inh,[3],24%
same,%Inh,[4],0%
same,%Inh,[5],12%
same,%Inh,[6],0%
same,%Inh,[7],19%
same,%Inh,[8],15%
same,%Inh,[9],5%
same,%Inh,[10],18%
same,%Inh,[11],9%
same,%Inh,[12],7%
same,%Inh,[13],0%
same,%Inh,[14],32%
same,%Inh,[15],32%
same,%Inh,[16]; [21],0%
same,%Inh,[17],0%
same,%Inh,[18],7%
same,%Inh,[19],0%
same,%Inh,[20],7%
COc1ccc(Nc2nccc(NCCNC(=O)c3cc4ccccc4s3)n2)cc1 [GSK1379896],%Inh,[1],54%
same,%Inh,[2],0%
same,%Inh,[3],27%
same,%Inh,[4],0%
same,%Inh,[5],15%
same,%Inh,[6],0%
same,%Inh,[7],4%
same,%Inh,[8],2%
same,%Inh,[9],0%
same,%Inh,[10],10%
same,%Inh,[11],0%
same,%Inh,[12],0%
same,%Inh,[13],0%
same,%Inh,[14],15%
same,%Inh,[15],0%
same,%Inh,[16]; [21],0%
same,%Inh,[17],0%
same,%Inh,[18],0%
same,%Inh,[19],0%
same,%Inh,[20],0%
Cc1ccc(F)c(C(=O)Nc2cccc(-c3nn4ccccc4c3-c3ccnc(Nc4cccc(F)c4)n3)c2)c1F [GSK361061],%Inh,[1],10%
same,%Inh,[2],12%
same,%Inh,[3],27%
same,%Inh,[4],20%
same,%Inh,[5],10%
same,%Inh,[6],27%
same,%Inh,[7],0%
same,%Inh,[8],10%
same,%Inh,[9],14%
same,%Inh,[10],0%
same,%Inh,[11],13%
same,%Inh,[12],70%
same,%Inh,[13],100%
same,%Inh,[14],87%
same,%Inh,[15],7%
same,%Inh,[16]; [21],85%
same,%Inh,[17],13%
same,%Inh,[18],0%
same,%Inh,[19],0%
same,%Inh,[20],11%
c1ccc(-c2n[nH]cc2Nc2ccnc3ccccc23)nc1 [GW694077],%Inh,[1],100%
same,%Inh,[2],1%
same,%Inh,[3],12%
same,%Inh,[4],54%
same,%Inh,[5],68%
same,%Inh,[6],0%
same,%Inh,[7],23%
same,%Inh,[8],60%
same,%Inh,[9],66%
same,%Inh,[10],23%
same,%Inh,[11],0%
same,%Inh,[12],12%
same,%Inh,[13],0%
same,%Inh,[14],10%
same,%Inh,[15],74%
same,%Inh,[16]; [21],0%
same,%Inh,[17],0%
same,%Inh,[18],99.4%
same,%Inh,[19],0%
same,%Inh,[20],99.9%
COc1ccc(Nc2nccc(N3CCC(NC(=O)Nc4cccc(OC)c4)C3)n2)cc1 (centres unmarked) [GSK1379742],%Inh,[1],13%
same,%Inh,[2],0%
same,%Inh,[3],20%
same,%Inh,[4],6%
same,%Inh,[5],0%
same,%Inh,[6],0%
same,%Inh,[7],0%
same,%Inh,[8],0%
same,%Inh,[9],0%
same,%Inh,[10],0%
same,%Inh,[11],0%
same,%Inh,[12],13%
same,%Inh,[13],8%
same,%Inh,[14],24%
same,%Inh,[15],46%
same,%Inh,[16]; [21],0%
same,%Inh,[17],0%
same,%Inh,[18],8%
same,%Inh,[19],0%
same,%Inh,[20],4%
O=C(Nc1n[nH]c2nc(-c3ccc(O)cc3)ccc12)C1CC1 [SB-710363],%Inh,[1],0%
same,%Inh,[2],0%
same,%Inh,[3],9%
same,%Inh,[4],64%
same,%Inh,[5],87%
same,%Inh,[6],30%
same,%Inh,[7],76%
same,%Inh,[8],0%
same,%Inh,[9],32%
same,%Inh,[10],0%
same,%Inh,[11],0%
same,%Inh,[12],76%
same,%Inh,[13],0%
same,%Inh,[14],27%
same,%Inh,[15],0%
same,%Inh,[16]; [21],0%
same,%Inh,[17],0%
same,%Inh,[18],93.4%
same,%Inh,[19],26%
same,%Inh,[20],62%
Nc1ncnc2c1nc(-c1ccccc1)n2-c1ccccc1 [SKF-97293],%Inh,[1],4%
same,%Inh,[2],14%
same,%Inh,[3],7%
same,%Inh,[4],0%
same,%Inh,[5],13%
same,%Inh,[6],42%
same,%Inh,[7],0%
same,%Inh,[8],0%
same,%Inh,[9],17%
same,%Inh,[10],0%
same,%Inh,[11],0%
same,%Inh,[12],3%
same,%Inh,[13],6%
same,%Inh,[14],41%
same,%Inh,[15],23%
same,%Inh,[16]; [21],0%
same,%Inh,[17],6%
same,%Inh,[18],0%
same,%Inh,[19],0%
same,%Inh,[20],6%
